PubChem BioAssay (NCI)
About 79,000 compounds went through this panel and 15% of them were active in at least one assay; those are over-represented in the sample as a whole. Active and inactive are the calls of the source. No stated cut-off is given here; in the data, active means growth inhibition above about 70%; inactive means the rest.

Assays:
[1] = NCI Yeast Anticancer Drug Screen. Data for the rad52 strain (AID 147);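 further: 0% = growth of vehicle-treated control cultures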; conditions: S. cerevisiae rad52 mutant growth inhibition, hits give high values
Method in brief: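 Vehicle-treated cultures served as the reference for growth inhibition of compound-exposed yeast bearing a DNA repair mutation.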

[2] = NCI Yeast Anticancer Drug Screen. Data for the wt1 strain (AID 149);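 further: 0% = growth of vehicle-treated wt1 cultures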; conditions: S. cerevisiae wt1 strain (SPY 50644) growth inhibition, hits give high values
Method in brief: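 wt1 yeast, compound-treated; % growth inhibition vs vehicle control.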

[3] = NCI Yeast Anticancer Drug Screen. Data for the rad50EPP+ strain (AID 151);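 further: 0% = growth of vehicle-treated control cultures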; conditions: S. cerevisiae rad50 mutant strain, hits give high values
Method in brief: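 In this screen, rad50EPP+ yeast were exposed to compounds. Growth inhibition was scored against vehicle-treated controls.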

[4] = NCI Yeast Anticancer Drug Screen. Data for the rad50 strain (AID 155);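 further: 0% = growth of vehicle-only cultures of the same strain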; conditions: S. cerevisiae rad50 strain growth inhibition, hits give high values
Method in brief: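 Genetically altered yeast (DNA repair pathway); compound treatment; growth inhibition vs vehicle ctrl.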

[5] = NCI Yeast Anticancer Drug Screen. Data for the mec2-1 strain (AID 157); conditions: S. cerevisiae mec2-1 strain, hits give high values
Method in brief: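 Vehicle-treated cultures served as reference for growth inhibition of compound-exposed mec2-1 yeast.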

[6] = NCI Yeast Anticancer Drug Screen. Data for the rad14 strain (AID 159);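 further: 0% = growth of vehicle-treated control cultures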; conditions: S. cerevisiae rad14 strain growth inhibition, hits give high values
Method in brief: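 Test compounds were applied to a repair-deficient yeast strain. Its growth was then compared with that of cultures given vehicle alone, and inhibition was expressed relative to those controls.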

[7] = NCI Yeast Anticancer Drug Screen. Data for the sgs1 mgt1 strain (AID 161);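 further: 0% = growth of cultures given vehicle only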; conditions: S. cerevisiae sgs1 mgt1 strain, hits give high values
Method in brief: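 Read-out: growth inhibition vs vehicle controls. Cells: mutant yeast strain deficient in DNA damage repair.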

[8] = NCI Yeast Anticancer Drug Screen. Data for the CLN2oe strain (AID 163);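 further: 0% = growth of vehicle-only control cultures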; conditions: S. cerevisiae CLN2oe strain, hits give high values
Method in brief: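 Inhibition relative to vehicle-treated yeast is reported. Cells: strain with genetic alteration in cell-cycle control, grown with compound.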

[9] = NCI Yeast Anticancer Drug Screen. Data for the cln2 rad14 strain (AID 165);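 further: 0% = growth equal to vehicle treated cultures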; conditions: S. cerevisiae cln2 rad14 strain, hits give high values
Method in brief: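 Each compound was tested on cln2 rad14 yeast. Inhibition of growth was calculated against vehicle-exposed controls.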

[10] = NCI Yeast Anticancer Drug Screen. Data for the bub3 strain (AID 167); conditions: S. cerevisiae bub3 mutant strain, hits give high values
Method in brief: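 Yeast carrying a defined mutation is treated with each compound, and growth is compared with that of vehicle-exposed cells to give inhibition.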

[11] = NCI Yeast Anticancer Drug Screen. Data for the wt2 strain (AID 169);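 further: 0% = growth of vehicle-treated yeast cultures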; conditions: S. cerevisiae wt2 strain growth inhibition, hits give high values
Method in brief: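 Inhibition of yeast growth was determined after compound treatment, normalised to controls receiving only vehicle.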

[12] = NCI Yeast Anticancer Drug Screen. Data for the mlh1 strain (AID 171);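 further: 0% = growth of vehicle-treated control cultures of the same strain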; conditions: S. cerevisiae mlh1 strain growth inhibition, hits give high values
Method in brief: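 Vehicle-normalised growth inhibition of a repair- or checkpoint-altered yeast strain following compound treatment.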

[13] = NCI Yeast Anticancer Drug Screen. Data for the sgs1 strain (AID 173);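 further: 0% = growth of vehicle-only control cultures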; conditions: S. cerevisiae sgs1 mutant, hits give high values
Method in brief: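 Screen format: yeast with repair or checkpoint alterations, compound exposure, growth read relative to vehicle.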

[14] = NCI Yeast Anticancer Drug Screen. Data for the mlh1 rad18 strain (AID 175); conditions: S. cerevisiae mlh1 rad18 strain growth inhibition, hits give high values
Method in brief: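 Vehicle-treated cultures served as the reference for growth inhibition in a yeast strain carrying DNA damage repair alterations exposed to each compound.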

[15] = NCI Yeast Anticancer Drug Screen. Data for the rad18 strain (AID 177); conditions: S. cerevisiae rad18 mutant growth inhibition, hits give high values
Method in brief: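 Test articles were incubated with altered yeast defective in DNA damage repair. Results are given as inhibition of growth versus vehicle.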

[16] = at 5.0 µM (retest, dose inferred, filed as 0.5)
[17] = at 50.0 µM (retest, dose inferred, filed as 5.0)

Measured: growth inhibition

Cc1ccc(Nc2c3c(c(C#N)c4nc5ccccc5n24)CCCC3)cc1
inactive: [1]; at 1.2 µM 6% | [1]; at 3.7 µM 21% | [1]; at 11.0 µM 24% | [2]; at 1.2 µM 7% | [2]; at 3.7 µM 26% | [2]; at 11.0 µM 23% | [2]; at 33.0 µM 40% | [2]; at 100.0 µM 59% | [3]; at 1.2 µM 14% | [3]; at 3.7 µM 23% | [3]; at 11.0 µM 27% | [3]; at 33.0 µM 38% | [3]; at 100.0 µM 31% | [4]; at 1.2 µM 1% | [4]; at 3.7 µM 32% | [4]; [16] 31% | [4]; at 11.0 µM 23% | [4]; at 50.0 µM 63.3% | [5]; at 1.2 µM -15% | [5]; at 3.7 µM 15% | [5]; [16] 12% | [5]; at 11.0 µM 11% | [5]; at 33.0 µM 65% | [5]; [17] 58% | [5]; at 50.0 µM 66% | [6]; at 1.2 µM 1% | [6]; at 3.7 µM 10% | [6]; at 11.0 µM 10% | [6]; at 33.0 µM 25% | [6]; at 100.0 µM 36% | [7]; [16] 16% | [7]; [17] 30% | [8]; at 1.2 µM 20% | [8]; at 3.7 µM 34% | [8]; at 11.0 µM 21% | [8]; at 100.0 µM 62% | [9]; [16] 21% | [9]; [17] 14% | [10]; at 1.2 µM 8% | [10]; at 3.7 µM 15% | [10]; [16] 26% | [10]; at 11.0 µM 23% | [10]; [17] 34% | [11]; at 1.2 µM 4% | [11]; at 3.7 µM -8% | [11]; at 11.0 µM 59% | [12]; at 1.2 µM -5% | [12]; at 3.7 µM 15% | [12]; at 11.0 µM 22% | [13]; at 1.2 µM 30% | [13]; at 3.7 µM 34% | [13]; at 11.0 µM 29% | [14]; [16] 28% | [14]; [17] 68% | [14]; at 50.0 µM 6.1% | [15]; at 1.2 µM 6% | [15]; at 3.7 µM 27% | [15]; at 11.0 µM 38%
active: [1]; at 33.0 µM 70% | [1]; at 100.0 µM 72% | [4]; at 33.0 µM 71% | [4]; [17] 74% | [4]; at 100.0 µM 70% | [5]; at 100.0 µM 73% | [7]; at 50.0 µM 74.5% | [8]; at 33.0 µM 70% | [9]; at 50.0 µM 72.8% | [10]; at 33.0 µM 74% | [10]; at 50.0 µM 78.8% | [10]; at 100.0 µM 76% | [11]; at 33.0 µM 74% | [11]; at 100.0 µM 72% | [12]; at 33.0 µM 78% | [12]; at 100.0 µM 78% | [13]; at 33.0 µM 77% | [13]; at 100.0 µM 81% | [15]; at 33.0 µM 75% | [15]; at 100.0 µM 72%
